Inconclusive results are not listed. Where a call stands in place of a potency, no number is given. Values without a mark were called inactive. Calls of active or inactive are those of the source. Unless noted, calls follow the shape of the dose curve; as a rule, active = well fitted curve in the direction sought with a large enough effect; inconclusive = small, poorly fitted or top-dose-only effect, or another doubt; inactive = no such curve, though single readings can be large; an effect the other way counts as inactive or inconclusive.
Key:
[1] = qHTS to identify inhibitors of the type 1 interferon - major histocompatibility complex class I in skeletal muscle: primary screen against the NCATS Pharmaceutical Collection (AID 1347407);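 also: luminescence of HiBiT knocked into endogenous HLA-B as interferon-induced MHC class I level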; also: potency is read from the fitted curve at half-maximal effect
Outline: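 Cells were seeded with 4 ng/ml IFN-beta, incubated 1 h, then dosed with compounds over eight 1:5 steps up to 46 uM final. After 24 h at 37 C, HiBiT lytic reagent was added and luminescence read after 10 min lysis in the dark.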

[2] = target: Protein phosphatase 1D (Homo sapiens) (UniProt O15297); assay: RapidFire Mass Spectrometry qHTS Assay for Modulators of WT P53-Induced Phosphatase 1 (WIP1) (AID 1347424);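 also: amount of dephosphorylated VEPPL-S-QETFS peptide product formed by WIP1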; also: potency is read from the fitted curve at half-maximal effect
Protein phosphatase 1D (Homo sapiens), sequence (O15297 whole entry, looked up): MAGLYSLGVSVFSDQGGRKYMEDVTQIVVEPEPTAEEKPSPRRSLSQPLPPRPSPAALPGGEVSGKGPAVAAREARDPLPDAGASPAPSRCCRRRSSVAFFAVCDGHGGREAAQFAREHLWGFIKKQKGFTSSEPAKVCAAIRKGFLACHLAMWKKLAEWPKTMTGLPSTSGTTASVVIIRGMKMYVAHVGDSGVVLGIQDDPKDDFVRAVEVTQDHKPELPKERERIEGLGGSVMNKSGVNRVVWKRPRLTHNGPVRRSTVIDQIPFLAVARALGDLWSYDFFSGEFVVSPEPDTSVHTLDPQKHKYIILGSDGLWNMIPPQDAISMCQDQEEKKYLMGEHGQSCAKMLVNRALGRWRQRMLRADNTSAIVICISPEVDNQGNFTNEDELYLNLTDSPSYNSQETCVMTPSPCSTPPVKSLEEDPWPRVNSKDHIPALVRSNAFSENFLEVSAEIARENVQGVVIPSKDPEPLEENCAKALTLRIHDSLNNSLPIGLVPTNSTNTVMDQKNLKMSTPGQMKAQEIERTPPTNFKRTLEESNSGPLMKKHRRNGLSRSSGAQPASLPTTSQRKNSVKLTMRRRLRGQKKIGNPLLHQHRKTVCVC
Outline: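 10 nM WIP1 + cpd, 1 h RT; + 2 uM VEPPL-pS-QETFS, 5 min RT; stop 0.5% formic acid; labelled product standard 1 uM; RapidFire MS. Buffer 50 mM Tris pH 7.5, 30 mM MgCl2, 1 mM TCEP.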

[3] = Primary qHTS for inhibitors of La Crosse Virus (LACV) - induced cell death in SH-SY5Y cells (AID 1508616);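 also: top concentration of the series differs between compounds; higher means more rescue of cells from virus-induced death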
Outline: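 Protection against LACV-induced cell death is scored in SH-SY5Y cells exposed to compounds and virus (0.01 MOI) for 6 days. Data normalized to virus-infected DMSO wells and virus-free DMSO wells.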

[4] = target: Calcium and integrin-binding protein 1 (Homo sapiens) (UniProt Q99828); assay: Primary qHTS for Identification of Calcium Integrin Binding Protein 1 (CIB1) Competitor (AID 1508620);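 also: GST tagged CIB1 binding a fluorescein labelled alphaIIb integrin peptide tracer; top concentration of the series differs between compounds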
Calcium and integrin-binding protein 1 (Homo sapiens), sequence (Q99828 whole entry, looked up): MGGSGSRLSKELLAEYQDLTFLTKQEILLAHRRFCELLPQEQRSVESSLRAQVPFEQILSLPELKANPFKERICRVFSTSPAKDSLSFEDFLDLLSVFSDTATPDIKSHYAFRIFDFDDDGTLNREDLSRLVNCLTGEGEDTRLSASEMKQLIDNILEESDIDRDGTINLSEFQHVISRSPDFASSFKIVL
Outline: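 CIB1-GST (1 uM final) and compound incubated 15 min at room temperature before adding FITC-alphaIIb peptide tracer (100 nM final). Competition for binding read by fluorescence polarization (ex 480, em 540) after another 15 min at room temperature.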

[5] = Cell Viability qHTS for small molecule stabilizers of the endoplasmic reticulum resident proteome (AID 1508629); details: cell viability counter-screen, 100 nM thapsigargin for final 4 h;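 also: human SH-SY5Y neuroblastoma cells carrying the GLuc-SERCaMP reporter; compound exposure about 46 h in total before the viability read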
[6] = target: Cytochrome P450 2D6 (Homo sapiens) (UniProt P10635); assay: Cytochrome P450 family 2 subfamily D member 6 (CYP2D6) small molecule antagonists: luciferase biochemical (cell-free) qHTS assay (AID 1645840; active = well fitted curve in the direction sought with a large enough effect in the repeat runs; an effect the other way counts as inactive or inconclusive; also: nearly all actives have a fitted effect of over 55% in size; also: potency is read from the fitted curve at half-maximal effect)
Cytochrome P450 2D6 (Homo sapiens), sequence (P10635 whole entry, looked up): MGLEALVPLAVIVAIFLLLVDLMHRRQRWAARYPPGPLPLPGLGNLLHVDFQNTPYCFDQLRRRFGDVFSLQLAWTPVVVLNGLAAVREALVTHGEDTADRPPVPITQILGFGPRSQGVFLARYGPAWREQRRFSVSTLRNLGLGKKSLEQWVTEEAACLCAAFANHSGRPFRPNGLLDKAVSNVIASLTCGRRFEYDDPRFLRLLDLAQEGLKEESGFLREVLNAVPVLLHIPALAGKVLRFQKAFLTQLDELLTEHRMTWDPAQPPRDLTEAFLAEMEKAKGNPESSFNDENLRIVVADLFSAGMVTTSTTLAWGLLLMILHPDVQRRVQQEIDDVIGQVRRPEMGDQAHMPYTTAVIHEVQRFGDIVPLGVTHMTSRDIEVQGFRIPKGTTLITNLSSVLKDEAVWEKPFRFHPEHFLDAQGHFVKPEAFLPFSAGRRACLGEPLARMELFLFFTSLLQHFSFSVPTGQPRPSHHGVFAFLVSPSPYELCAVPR
Outline: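 P450-Glo luminescent screen: recombinant CYP2D6 enzyme–proluciferin substrate mix preincubated with compound 10 min at room temperature, then NADPH regeneration added for 1 h at room temperature. Detection reagent added for 20 min; luciferin light read as relative luminescence units.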

[7] = target: Cytochrome P450 2C9 (Homo sapiens) (UniProt P11712); assay: Cytochrome P450 family 2 subfamily C member 9 (CYP2C9) small molecule antagonists: luciferase biochemical (cell-free) qHTS assay (AID 1645842; active = well fitted curve in the direction sought with a large enough effect in the repeat runs; an effect the other way counts as inactive or inconclusive; also: nearly all actives have a fitted effect of over 55% in size; also: potency is read from the fitted curve at half-maximal effect)
Cytochrome P450 2C9 (Homo sapiens), sequence (P11712 whole entry, looked up): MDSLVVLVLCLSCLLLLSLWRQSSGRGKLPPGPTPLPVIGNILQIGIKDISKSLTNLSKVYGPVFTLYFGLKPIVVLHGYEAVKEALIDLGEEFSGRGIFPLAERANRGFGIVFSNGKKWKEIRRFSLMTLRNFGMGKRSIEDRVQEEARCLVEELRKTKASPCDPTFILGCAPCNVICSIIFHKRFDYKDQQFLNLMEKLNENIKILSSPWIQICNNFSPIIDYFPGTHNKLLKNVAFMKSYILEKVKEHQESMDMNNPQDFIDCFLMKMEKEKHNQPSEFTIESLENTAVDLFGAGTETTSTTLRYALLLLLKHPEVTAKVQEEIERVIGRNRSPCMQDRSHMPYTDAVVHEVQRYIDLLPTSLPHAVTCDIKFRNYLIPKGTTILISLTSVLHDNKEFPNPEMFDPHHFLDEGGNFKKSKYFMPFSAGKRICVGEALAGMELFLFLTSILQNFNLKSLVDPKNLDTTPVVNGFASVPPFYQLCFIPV
Outline: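 Luminescence, after 20 min with luciferin detection reagent, reflected CYP2C9 turnover during a 1 h NADPH-driven reaction at 37C. Enzyme-substrate mix contained 0.4% bovine serum albumin and was preincubated with compound 10 min at room temperature.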

[8] = target: Protein phosphatase 1D (Homo sapiens) (UniProt O15297); assay: Rhodamine-PBP qHTS Assay for Modulators of WT P53-Induced Phosphatase 1 (WIP1) (AID 1347425)
Outline: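 Steps: enzyme with Rh-PBP sensor and compounds, room-temperature incubation of 1 hr, baseline read, addition of VEPPL-pS-QETFS (10 uM final), kinetic fluorescence reads at 525/598 nm. Activity equals final minus baseline signal.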

[9] = Primary qHTS for small molecule stabilizers of the endoplasmic reticulum resident proteome: Secreted ER Calcium Modulated Protein (SERCaMP) assay (AID 1508630)
Outline: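 GLuc-SERCaMP-expressing SH-SY5Y cells, pretreated 16 h with compound, are challenged with thapsigargin to empty ER calcium stores; after 4 h, coelenterazine is added directly to the medium and luminescence is imaged.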

[10] = A High-Content qHTS Against Drug Library for the Identification of Small Molecules that Inhibit DYT1 Early Onset Primary Dystonia-Associated Cell Pathology (AID 1645839; calls by dose curve; also: potency is read from the fitted curve at half-maximal effect)
Outline: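 In this high-content image screen, delE TorsinA mislocalization in inducible Flp-In 293 cells is scored as %pathology, with cell count serving as the counterscreen. Compound exposure lasts 48 h under tetracycline induction in reduced-serum medium.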

Structure (SMILES) | Potency [1] | Potency [2] | outcome [3] | Potency [4] | max response [5] [%] | Potency [6] | Potency [7] | outcome [8] | Potency [9] | Potency [10]
CC(C)C[C@@H]1[C@H](c2ccccc2)OC(=O)N1CCCN1CCCCCC1 | inactive | inactive | inactive | inactive | -0.48 | 0.776 µM (active) | inactive | – | – | –
Cc1onc(-c2c(Cl)cccc2Cl)c1C(=O)Cl | inactive | inactive | – | inactive | – | inactive | – | inactive | inactive | inactive
Oc1ccccc1-c1nnco1 | inactive | inactive | inactive | inactive | – | inactive | inactive | – | inactive | inactive
Cc1ccccc1N1CCN(CCc2nnc3n2CCCC3)CC1 | inactive | inactive | inactive | inactive | – | 13.8 µM (active) | inactive | – | inactive | inactive
C/C(=C1\CCOC(=O)S1)N(C=O)Cc1cnc(C)nc1N | inactive | inactive | inactive | inactive | – | – | inactive | – | inactive | inactive
CC(C)Cc1ccc(C(C)C(=O)OCc2ccccn2)cc1 (centres undefined) | inactive | inactive | inactive | inactive | – | – | 9.77 µM (active) | – | inactive | inactive
COC(=O)C1=C(C)NC(COC(N)=O)=C(C(=O)OC(C)C)C1c1cccc(Cl)c1Cl (centres undefined) | inactive | inactive | inactive | inactive | – | 19.5 µM (active) | 4.36 µM (active) | – | inactive | –
O=C1CC2(CCCC2)CC(=O)N1CCNCC1COc2ccccc2O1 (centres undefined) | inactive | inactive | inactive | inactive | – | 0.49 µM (active) | inactive | – | inactive | –
CC(=O)/C=C/C=C1/C2CCC(C2)C1(C)C (centres undefined) | inactive | inactive | inactive | inactive | – | 17.4 µM (active) | – | – | inactive | inactive
CN(C)CCN(Cc1ccsc1)c1ccccn1 | inactive | inactive | inactive | inactive | – | 6.92 µM (active) | inactive | – | inactive | inactive
Cc1nc([N+](=O)[O-])cn1-c1ccc([N+](=O)[O-])cc1 | inactive | inactive | inactive | inactive | – | inactive | inactive | – | inactive | –
CC(=O)CC/C=C(\C)CC/C=C(\C)CC/C=C(\C)CCC=C(C)C | inactive | inactive | – | inactive | – | inactive | – | inactive | – | –
CC(Oc1c(Cl)cccc1Cl)C1=NCCN1 (centres undefined) | inactive | inactive | inactive | inactive | – | 8.71 µM (active) | – | – | inactive | inactive
CC(=O)c1cc2ccccc2s1 | inactive | inactive | inactive | inactive | – | inactive | inactive | – | inactive | inactive
OC1(c2ccc(Cl)cc2)CCNCC1 | inactive | inactive | inactive | inactive | – | 15.5 µM (active) | – | – | inactive | inactive
NC(=O)C1(N2CCCCC2)CCN(CCCN2c3ccccc3CCc3ccc(Cl)cc32)CC1 | 23.6 µM (active) | inactive | – | inactive | – | 2.45 µM (active) | 4.9 µM (active) | inactive | inactive | 3.98 µM (active)
COc1cc(C(=O)NC2CCCNC2)cc(OC)c1OC (centres undefined) | inactive | inactive | inactive | inactive | – | inactive | inactive | – | inactive | inactive
CCCCOCCOC(=O)c1cccnc1 | inactive | inactive | – | inactive | – | – | – | inactive | – | inactive
CCCCCOc1ccc(C2SC(=O)NC2=O)cc1OCC (centres undefined) | inactive | 2.51 µM (active) | inactive | inactive | – | inactive | – | – | inactive | –

From PubChem BioAssay (NCATS)
